# Measurements as given in PubChem BioAssay (EPA / NIEHS).
# Several values for one entry are separate records, joined by “and”; a condition that tells them apart may be missing. Identical values can stand only once. Results filed as inconclusive are left out. Activity calls are given as the source filed them. Rule for the calls: active = hit-call score of the fitted dose curve at least 0.9, where 1 is the maximum; inconclusive = response in the unintended direction; inactive = score below 0.9.
# Biological target: human Dopamine Transporter (DAT), SLC6A3 (gene 6531) (UniProt Q01959)
# Sequence (Q01959 whole entry, looked up): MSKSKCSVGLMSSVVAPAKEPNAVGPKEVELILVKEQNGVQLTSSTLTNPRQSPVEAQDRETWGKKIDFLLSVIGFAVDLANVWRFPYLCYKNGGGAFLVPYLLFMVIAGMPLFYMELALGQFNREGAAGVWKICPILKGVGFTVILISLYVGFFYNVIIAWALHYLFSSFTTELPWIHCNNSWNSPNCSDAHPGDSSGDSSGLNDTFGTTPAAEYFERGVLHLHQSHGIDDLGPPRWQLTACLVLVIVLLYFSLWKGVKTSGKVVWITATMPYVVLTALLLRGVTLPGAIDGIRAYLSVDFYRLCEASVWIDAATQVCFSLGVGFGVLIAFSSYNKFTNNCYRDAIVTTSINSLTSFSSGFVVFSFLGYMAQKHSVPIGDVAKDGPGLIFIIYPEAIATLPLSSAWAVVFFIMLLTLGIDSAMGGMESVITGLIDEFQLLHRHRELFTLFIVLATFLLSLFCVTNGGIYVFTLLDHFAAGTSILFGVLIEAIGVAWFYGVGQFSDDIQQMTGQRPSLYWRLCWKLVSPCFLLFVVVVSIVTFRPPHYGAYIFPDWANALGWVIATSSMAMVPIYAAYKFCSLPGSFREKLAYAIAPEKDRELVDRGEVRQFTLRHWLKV
# Experiment: NVS_TR_hDAT: NovaScreen (NVS) Transporter Assay for human Dopamine Transporter (DAT) (AID 2283374);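 note: activity means loss of bound radioligand signal relative to DMSO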
# Method: NVS_TR_hDAT is a biochemical, single-readout assay that uses extracted gene-proteins in a cell-free assay. Measurements were taken 1 hour after chemical dosing in a 96-well plate.NVS_TR_hDAT is one of one assay component(s) measured or calculated from the NVS_TR_hDAT assay. It is designed to make measurements of radioligand binding, a form of binding reporter, as detected with scintillation counting signals by Filter-based radiodetection technology.Data from the assay component NVS_TR_hDAT was analyzed into 1 assay endpoint. This assay endpoint, NVS_TR_hDAT, was analyzed in the positive analysis fitting direction relative to DMSO as the negative control and baseline of activity. Using a type of binding reporter, loss-of-signal activity can be used to understand changes in the binding as they relate to the gene SLC6A3. Furthermore, this assay endpoint can be referred to as a primary readout, because the performed assay has only produced 1 assay endpoint. To generalize the intended target to other relatable targets, this assay endpoint is annotated to the transporter intended target family, where the subfamily is neurotransmitter transporter.
# Binding assays used specific radioligands (tritiated, iodinated) with non-radioactive competitive displacement ligands in agonist or antagonist protocols (as indicated) and various reference compounds and inhibitors to titrate specific binding to receptors and transporters. Most enzyme assays (CYPs, kinases, phosphatases, proteases, HDACs) used recombinant protein and specific substrates (fluorescence mostly, some colorimetric and radioactive) and inhibitors, followed by a biochemical separation of substrate and product. All assays for the biochemical HTS were initially run in duplicate at a single concentration (10 uM for CYP450 assays and 25 uM for all others). […] Each assay was run with positive and negative controls, and concurrent controls on every plate. The follow-up (secondary) screen tested active chemical-pairs in concentration series, as well as a few additional assays not tested in the primary screen, some selected negative inactives, and several cases re-run in the concentration series for confirmatory purposes.
Compound,AC50,outcome
CC(C)(C)[C@@H](O)[C@@H](Cc1ccc(Cl)cc1)n1cncn1,2.39 µM (active),–
CC(C)CCCCCCc1ccc(O)cc1,8.36 µM (active),–
CCN(Cc1c(F)cccc1Cl)c1c([N+](=O)[O-])cc(C(F)(F)F)cc1[N+](=O)[O-],–,inactive
Cc1nn(C)c(Oc2ccccc2)c1C=NOCc1ccc(C(=O)OC(C)(C)C)cc1,–,inactive
CCOC(=O)NCCOc1ccc(Oc2ccccc2)cc1,3.08 µM (active),–
c1ccc(Nc2ccccc2)cc1,4.96 µM (active),–
N#CSCSc1nc2ccccc2s1,13.7 µM (active) and 3.9 µM (active),–
CCCCCCC(C)OC(=O)COc1nc(F)c(Cl)c(N)c1Cl (stereo not drawn),–,inactive
Oc1ccc(C(c2ccc(O)cc2)C(Cl)(Cl)Cl)cc1,0.446 µM (active),–
CCOC(=O)C(C)Oc1ccc(Oc2cnc3cc(Cl)ccc3n2)cc1 (stereo not drawn),–,inactive
CC(C)(c1ccc(O)cc1)c1ccc(O)cc1,8.34 µM (active) [middle of 4 runs],–
CCCCOCCOCCOCc1cc2c(cc1CCC)OCO2,35.7 µM (active),–
C#CCOC(=O)[C@@H](C)Oc1ccc(Oc2ncc(Cl)cc2F)cc1,7.24 µM (active),–
